Measured values published in PubChem BioAssay AID1159580 (chemical genetic matrix, 2015).
The campaign covered roughly 5,500 compounds. About 2,000 (36%) were called active. Another 18% or so got no clear call; they are omitted. No stated cut-off is given here; in the data, active means normalized growth mostly below about 0.91 (no sharp cut-off); inconclusive means no clear call, values can overlap the other calls; inactive means mostly above about 0.92. The list shows a part of the results.

Assay: chemical genetic growth profiling, strain panel (AID 1159580);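 further: tested at 20 µM; growth read once vehicle control cultures reached saturation at 30 °C; 1 = growth at the plate median or of vehicle wells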
Details: S. cerevisiae deletion strains, growth OD
[1] = locus YHR030C, strain SLT2, stronger effect = lower value
[2] = locus YHR079C, strain IRE1, stronger effect = lower value
[3] = locus YJL095W, strain BCK1, stronger effect = lower value
[4] = locus YJR066W, strain TOR1, stronger effect = lower value
[5] = locus YLR113W, strain HOG1, stronger effect = lower value
[6] = locus YNL183C, strain NPR1, stronger effect = lower value
[7] = locus YOR231W, strain MKK1, stronger effect = lower value
[8] = locus YPL256C, strain CLN2, stronger effect = lower value
[9] = locus YAL040C, strain CLN3, stronger effect = lower value
[10] = locus YCL061C, strain MRC1 (second series), stronger effect = lower value
[11] = locus YDR363W, strain ESC2, stronger effect = lower value
[12] = locus YER002W, strain NOP16, stronger effect = lower value
[13] = locus YJR075W, strain HOC1, stronger effect = lower value
[14] = locus YMR263W, strain SAP30, stronger effect = lower value
[15] = locus YMR307W, strain GAS1, stronger effect = lower value
[16] = locus YNL128W, strain TEP1, stronger effect = lower value
[17] = locus YNL175C, strain NOP13, stronger effect = lower value
[18] = locus YNL197C, strain WHI3, stronger effect = lower value
[19] = locus YNL224C, strain SQS1, stronger effect = lower value
[20] = locus YOR083W, strain WHI5 (second series), stronger effect = lower value
[21] = locus YAL013W, strain DEP1, stronger effect = lower value
[22] = locus YGR078C, strain PAC10, stronger effect = lower value
[23] = locus YPL241C, strain CIN2, stronger effect = lower value

Measured: normalized growth

CN(C)c1ccc2nc3ccc(=[N+](C)C)cc-3sc2c1
active: locus YDL005C, strain med2, stronger effect = lower value 1.1 [resistant] | locus YDR195W, strain ref2 1.25 [resistant] | locus YDR392W, strain spt3, stronger effect = lower value 0.624 | locus YGL167C, strain pmr1, stronger effect = lower value 1.09 [resistant] | locus YGL253W, strain hxk2, stronger effect = lower value 1.11 [resistant] | locus YHR013C, strain ard1, stronger effect = lower value 1.18 [resistant] | locus YHR027C, strain rpn1, stronger effect = lower value 1.08 [resistant] | [4] 0.576 | locus YKR091W, strain srl3, stronger effect = lower value 1.07 [resistant] | locus YLL041C, strain sdh2, stronger effect = lower value 1.08 [resistant] | [6] 0.543 | locus YNL209W, strain ssb2, stronger effect = lower value 1.08 [resistant]
inactive: locus YAL021C, strain ccr4, stronger effect = lower value 0.991 | locus YAL026C, strain drs2, stronger effect = lower value 1.01 | locus YAL030W, strain snc1, stronger effect = lower value 1.06 | locus YBL061C, strain skt5, stronger effect = lower value 1.05 | locus YBR009C, strain hhf1, stronger effect = lower value 1.04 | locus YBR023C, strain chs3, stronger effect = lower value 1.07 | locus YBR171W, strain sec66, stronger effect = lower value 1.08 | locus YBR231C, strain swc5, stronger effect = lower value 0.995 | locus YBR279W, strain paf1, stronger effect = lower value 1.07 | locus YCL011C, strain gbp2, stronger effect = lower value 1.04 | locus YCL016C, strain dcc1, stronger effect = lower value 1.02 | locus YCL069W, strain vba3, stronger effect = lower value 1.08 | locus YCR088W, strain abp1, stronger effect = lower value 1.07 | locus YDL040C, strain nat1, stronger effect = lower value 1.05 | locus YDR001C, strain nth1, stronger effect = lower value 1.06 | locus YDR069C, strain doa4, stronger effect = lower value 1.06 | locus YDR137W, strain rgp1, stronger effect = lower value 1 | locus YDR159W, strain sac3, stronger effect = lower value 1.03 | locus YDR297W, strain sur2, stronger effect = lower value 1.07 | locus YDR334W, strain swr1, stronger effect = lower value 1.05 | locus YDR335W, strain msn5, stronger effect = lower value 1.07 | locus YEL003W, strain gim4, stronger effect = lower value 0.974 | locus YEL037C, strain rad23, stronger effect = lower value 1.06 | locus YEL061C, strain CIN8 (second series), stronger effect = lower value 1.04 | locus YER015W, strain faa2, stronger effect = lower value 1.05 | locus YER016W, strain bim1, stronger effect = lower value 1.05 | locus YER111C, strain swi4, stronger effect = lower value 1.08 | locus YER155C, strain BEM2 (second series), stronger effect = lower value 0.941 | locus YFR010W, strain ubp6, stronger effect = lower value 1.06 | locus YGL173C, strain kem1, stronger effect = lower value 1.05 | locus YGL227W, strain vid30, stronger effect = lower value 1.08 | locus YGL240W, strain doc1, stronger effect = lower value 1 | [1] 0.994 | [2] 1.02 | locus YHR142W, strain chs7, stronger effect = lower value 1.07 | locus YJL092W, strain hpr5, stronger effect = lower value 1.05 | locus YJL095W, strain BCK1 (second series), stronger effect = lower value 1.07 | [3] 1.05 | locus YJL115W, strain asf1, stronger effect = lower value 1.07 | locus YJL129C, strain trk1, stronger effect = lower value 1.08 | locus YJL154C, strain vps35, stronger effect = lower value 1.06 | locus YJL164C, strain tpk1, stronger effect = lower value 1.04 | locus YJL166W, strain qcr8, stronger effect = lower value 1.02 | locus YKL160W, strain elf1, stronger effect = lower value 1.03 | locus YKR026C, strain gcn3, stronger effect = lower value 1.07 | locus YLL001W, strain dnm1, stronger effect = lower value 1.05 | locus YLL026W, stronger effect = lower value 1.05 | locus YLR027C, strain aat2, stronger effect = lower value 1.05 | [5] 1.07 | locus YLR221C, strain rsa3, stronger effect = lower value 1.04 | locus YLR258W, strain gsy2, stronger effect = lower value 1.04 | locus YLR262C, strain YPT6 (second series), stronger effect = lower value 1.1 | locus YLR320W, strain mms22, stronger effect = lower value 0.993 | locus YLR342W, strain FKS1, stronger effect = lower value 1.06 | locus YLR357W, strain rsc2, stronger effect = lower value 1.12 | locus YLR370C, strain arc18, stronger effect = lower value 1.05 | locus YLR384C, strain iki3, stronger effect = lower value 1.07 | locus YML120C, strain ndi1, stronger effect = lower value 1.04 | locus YMR058W, strain fet3, stronger effect = lower value 0.985 | locus YMR125W, strain sto1, stronger effect = lower value 1.09 | locus YMR129W, stronger effect = lower value 1.05 | locus YMR205C, strain PFK2, stronger effect = lower value 1.03 | locus YMR231W, strain pep5, stronger effect = lower value 1.04 | locus YNL071W, strain lat1, stronger effect = lower value 0.992 | locus YNL248C, strain rpa49, stronger effect = lower value 1.11 | locus YNL322C, strain KRE1 (second series), stronger effect = lower value 1.04 | locus YNR049C, strain mso1, stronger effect = lower value 1.05 | locus YOR001W, strain rrp6, stronger effect = lower value 1.06 | locus YOR070C, strain gyp1, stronger effect = lower value 1.05 | locus YOR080W, strain dia2, stronger effect = lower value 1.06 | locus YOR083W, strain WHI5, stronger effect = lower value 1.05 | locus YOR106W, strain vam3, stronger effect = lower value 0.994 | [7] 1.01 | locus YOR265W, strain rbl2, stronger effect = lower value 1.04 | locus YOR270C, strain vph1, stronger effect = lower value 0.983 | locus YOR290C, strain snf2, stronger effect = lower value 1.03 | locus YPL051W, strain arl3, stronger effect = lower value 0.979 | locus YPL078C, strain atp4, stronger effect = lower value 1.05 | locus YPL106C, strain sse1, stronger effect = lower value 1.05 | locus YPL240C, strain hsp82, stronger effect = lower value 1.06 | [8] 1.02

S=C(NC1CCCCC1)N1CCC(c2cnc[nH]2)CC1
inactive: [9] 1.01 | [10] 0.998 | [11] 1.01 | [12] 0.994 | [13] 1 | [14] 1.01 | [15] 0.996 | [16] 0.984 | [17] 1 | [18] 0.974 | [19] 0.986 | [20] 1.02 | locus YPL055C, strain LGE1, stronger effect = lower value 0.993

Cc1cccc(/C=C/c2ccccc2)n1
inactive: [21] 1 | [9] 0.984 | [10] 1.01 | [11] 1.04 | [12] 0.975 | [22] 1.01 | [15] 0.995 | locus YNL153C, strain GIM3, stronger effect = lower value 0.93 | [17] 0.963 | [18] 0.986 | [19] 0.989 | [20] 0.923 | [23] 1.02

OC(COc1ccc(F)cc1)(c1ccccc1)c1ccccc1
inactive: locus YAR019C, strain CDC15, stronger effect = lower value 0.955 | locus YBL105C, strain PKC1, stronger effect = lower value 0.953 | locus YBR135W, strain CKS1, stronger effect = lower value 0.965 | locus YBR136W, strain MEC1, stronger effect = lower value 0.968 | locus YBR160W, strain CDC28, stronger effect = lower value 0.951 | locus YDL017W, strain CDC7, stronger effect = lower value 0.955 | locus YDL028C, strain MPS1, stronger effect = lower value 0.977 | locus YDL101C, strain DUN1, stronger effect = lower value 0.939 | locus YDL108W, strain KIN28, stronger effect = lower value 0.982 | locus YDL132W, strain cdc53, stronger effect = lower value 0.955 | locus YDL214C, strain PRR2, stronger effect = lower value 0.964 | locus YDR052C, strain DBF4, stronger effect = lower value 0.965 | locus YDR054C, strain cdc34, stronger effect = lower value 0.949 | locus YDR226W, strain ADK1, stronger effect = lower value 0.955 | locus YDR477W, strain SNF1, stronger effect = lower value 0.985 | locus YER123W, strain YCK3, stronger effect = lower value 0.969 | locus YER133W, strain GLC7, stronger effect = lower value 0.993 | locus YFL009W, strain cdc4, stronger effect = lower value 0.954 | locus YFL029C, strain CAK1, stronger effect = lower value 0.957 | locus YFR003C, strain YPI1, stronger effect = lower value 0.961 | locus YFR019W, strain FAB1, stronger effect = lower value 0.974 | locus YFR028C, strain CDC14, stronger effect = lower value 0.964 | locus YGR040W, strain KSS1, stronger effect = lower value 0.998 | locus YGR052W, strain FMP48, stronger effect = lower value 1.1 | locus YGR092W, strain DBF2, stronger effect = lower value 0.939 | [1] 1.14 | [2] 1.09 | locus YHR082C, strain KSP1, stronger effect = lower value 1.1 | locus YHR205W, strain SCH9, stronger effect = lower value 0.977 | locus YIL147C, strain SLN1, stronger effect = lower value 0.966 | [3] 1.1 | locus YJL128C, strain PBS2, stronger effect = lower value 0.913 | locus YJL157C, strain FAR1, stronger effect = lower value 0.968 | locus YJR016C, strain ILV3, stronger effect = lower value 0.959 | locus YJR066W, strain TOR1 (second series), stronger effect = lower value 1.01 | [4] 1.15 | locus YKL048C, strain ELM1, stronger effect = lower value 0.95 | locus YKL067W, strain YNK1, stronger effect = lower value 0.961 | locus YKL101W, strain HSL1, stronger effect = lower value 0.962 | locus YKL193C, strain SDS22, stronger effect = lower value 0.959 | locus YKL203C, strain TOR2, stronger effect = lower value 1.07 | [5] 0.971 | locus YLR133W, strain CKI1, stronger effect = lower value 0.955 | locus YLR403W, strain SFP1, stronger effect = lower value 0.983 | locus YML070W, strain DAK1, stronger effect = lower value 0.973 | locus YMR001C, strain CDC5, stronger effect = lower value 0.954 | locus YMR205C, strain PFK2 (second series), stronger effect = lower value 0.968 | locus YMR277W, strain FCP1, stronger effect = lower value 0.961 | locus YNL006W, strain LST8, stronger effect = lower value 0.97 | locus YNL020C, strain ARK1, stronger effect = lower value 0.959 | locus YNL161W, strain CBK1, stronger effect = lower value 0.958 | [6] 1.12 | locus YNL207W, strain RIO2, stronger effect = lower value 0.971 | locus YNL222W, strain SSU72, stronger effect = lower value 0.962 | locus YNL307C, strain MCK1 (second series), stronger effect = lower value 0.961 | locus YOL078W, strain AVO1, stronger effect = lower value 0.967 | locus YOL136C, strain PFK27, stronger effect = lower value 0.98 | locus YOR061W, strain CKA2, stronger effect = lower value 0.969 | locus YOR119C, strain RIO1, stronger effect = lower value 1.02 | [7] 1.06 | locus YOR329C, strain SCD5, stronger effect = lower value 0.956 | locus YPL031C, strain PHO85, stronger effect = lower value 0.985 | locus YPL153C, strain RAD53, stronger effect = lower value 1 | locus YPL204W, strain HRR25, stronger effect = lower value 0.991 | locus YPL209C, strain IPL1, stronger effect = lower value 0.956 | [8] 1.02 | locus YPR025C, strain CCL1, stronger effect = lower value 0.954 | locus YPR106W, strain ISR1, stronger effect = lower value 0.954 | locus YPR111W, strain DBF20, stronger effect = lower value 0.949 | strain NNK1, stronger effect = lower value 0.956 | strain TSCII, stronger effect = lower value 0.957

CC(COc1ccc(/C=C/c2ccccc2)cc1)[N+](C)(C)C (stereo unspecified)
active: locus YDR150W, strain NUM1, stronger effect = lower value 0.926 | [13] 0.878 | [19] 1.12 [resistant] | [20] 0.816
inactive: [21] 0.942 | [9] 1.02 | [10] 0.982 | [11] 0.914 | [12] 0.989 | [22] 0.99 | [14] 1.01 | [15] 0.994 | [16] 1.03 | [17] 0.999 | [18] 0.996 | [23] 0.98
